Laboratory results as given in article PMC5540273 (PLoS ONE, 2017).

How the values were obtained:
Settings in all cases: concentration: 1 μM, replicates: in singlicate; n = 1
[1] = test system: GRK4
[2] = test system: GRK7
[3] = test system: GSK3A
[4] = test system: GSK3B
[5] = test system: T1, HASPIN
T1 construct: gene GSG2

[6] = test system: HCK
[7] = test system: HIPK1
[8] = test system: HIPK2
[9] = test system: HIPK3
[10] = test system: HIPK4
[11] = test system: HPK1
[12] = test system: HUNK
[13] = test system: ICK
[14] = test system: IGF1R
[15] = test system: T2, IKK-alpha
T2 construct: gene CHUK

[16] = test system: T3, IKK-beta
T3 construct: gene IKBKB

[17] = test system: T4, IKK-epsilon
T4 construct: gene IKBKE

[18] = test system: INSRR
[19] = test system: INSR
[20] = test system: IRAK1
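Also: KINOMEscan kinase panel screen.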

SMILES	%Inh [1]	%Inh [2]	%Inh [3]	%Inh [4]	%Inh [5]	%Inh [6]	%Inh [7]	%Inh [8]	%Inh [9]	%Inh [10]	%Inh [11]	%Inh [12]	%Inh [13]	%Inh [14]	%Inh [15]	%Inh [16]	%Inh [17]	%Inh [18]	%Inh [19]	%Inh [20]
c1ccc(-c2cc(-c3c[nH]nc3-c3ccccn3)ccn2)cc1 [GW576604]	0%	0%	11%	0%	16%	0%	0%	0%	15%	6%	25%	16%	0%	19%	0%	0%	0%	0%	2%	7%
Cc1cn2c(=O)cc(N3CCOCC3)nc2n1Cc1cccc(Cl)c1Cl [GSK2334006]	0%	0%	11%	13%	11%	16%	0%	0%	18%	6%	30%	9%	12%	0%	7%	18%	3%	28%	0%	0%
CC(=O)Nc1ccc(COc2ccc(Nc3ccnc4cc(-c5ccccn5)ccc34)cc2)cc1.Cl [GW440148]	0%	0%	34%	12%	13%	52%	0%	0%	12%	7%	10%	22%	0%	0%	0%	4%	21%	0%	12%	0%
O=c1cc(N2CCOCC2)nc2n(Cc3cccc(Cl)c3Cl)c(C3CC3)nn12 [GSK2358994]	0%	0%	4%	0%	0%	0%	16%	0%	16%	0%	14%	0%	4%	0%	0%	0%	0%	0%	0%	0%
NS(=O)(=O)CCc1cccc(Nc2nccc(-c3c(-c4cccc(NC(=O)c5c(F)cccc5F)c4)nn4ccccc34)n2)c1 [GSK336735]	43%	12%	20%	6%	0%	98.9%	0%	0%	8%	25%	56%	0%	0%	73%	0%	0%	33%	62%	39%	0%
CCc1nc(-c2cccc(C)c2)c(-c2ccnc(NCc3ccccc3)c2)s1	9%	0%	12%	0%	41%	5%	21%	0%	0%	7%	0%	0%	0%	0%	15%	2%	0%	9%	0%	0%
